# LGR2 inh – blocks bursicon-induced cAMP signaling via Drosophila LGR2; actives 0.35% (n = 380,000); HEK293 LGR2, CRE-luciferase, bursicon-stimulated, 4 h; inhibition, % at 9.99 µM;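 active = drop in luminescence signal, shown as inhibition above about 50% in the replicate tests, limit read from the data, passing the limit was not always enough; inconclusive = probably only some replicates passing the limit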;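 also: agonist challenge used bursicon conditioned medium at about half maximal strength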
# TROY NFkB inh – TROY signaling inhibition; Q293 LMP1-TROYcd NF-kB luciferase reporter, 4 h; inhibition, % at 10 µM; actives 0.98% (n = 360,000); AID 1347056;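 active = compounds whose plate-normalised and pattern-corrected inhibition of the luciferase reporter signal at the single screening dose is 50% or more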
# EWS-Fli block – blocks EWS/Fli oncoprotein-driven transcription | inhibition, % at 12.6 µM | actives 0.67% (n = 350,000) | A673 NR0B1-luciferase reporter, viability-normalised;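 active = mean inhibition of at least 50% after viability correction, with every replicate also passing that limit; inconclusive = mean reaches 50% but only one of two replicates passes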;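 also: firefly luciferase signal divided by Alamar Blue viability fluorescence both relative to DMSO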
# EBV LMP1 NFkB – reduces LMP1-driven NF-kappaB luciferase signal; LMP1-induced NF-kappaB luciferase reporter cells, luminescence; inhibition, % at 12.5 µM; actives 0.69% (n = 350,000); AID 504558; in the data active = inhibition above about 41%; inconclusive = no clear call, values can overlap the other calls
# TWEAK-Fn14 inh – blocks TWEAK-Fn14 interaction in a reporter cell assay | TWEAK-stimulated Fn14 reporter cells, luciferase luminescence, 8 h | actives 2% (n = 360,000) | AID 1159606 | inhibition, % at 10 µM; in the data active = inhibition above about 50%
# A number is an active result; – = inactive; ? = inconclusive; · = no result given. Sampled rows, rich in hits. Any-hit rate of the full collection: about 2.5%.
SMILES,LGR2 inh,TROY NFkB inh,EWS-Fli block,EBV LMP1 NFkB,TWEAK-Fn14 inh
CC(C)CC#Cc1cnc2c(c1)C(=O)N([C@H](C)CO)C[C@H](C)[C@@H](CN(C)C(=O)c1ccccc1)O2,–,·,–,·,·
O=C1c2ccccc2CN2C(=O)c3ccccc3CN12,–,–,·,–,–
COc1ccc(-c2coc3c(C(=O)NCc4ccc(OC)c(OC)c4)cccc23)c(C)c1,–,–,–,·,63
CCOC(=O)Cc1csc(N/N=C/c2ccc(Cl)cc2)n1,–,–,–,49,–
O=C(Nc1ccc(N2CCN(c3ccc(O)cc3)CC2)cc1)Oc1ccccc1,–,–,–,–,–
C[C@@H]1CCCCO[C@H](CN(C)CC2CCCCC2)[C@H](C)CN([C@H](C)CO)C(=O)c2cc(NS(C)(=O)=O)ccc2O1,–,·,–,·,·
COc1ccccc1C1(CC(=O)O)CCOC(C)(C)C1 (stereo not given),·,–,·,68,–
CC(C)NC(=O)Nc1ccc2c(c1)C(=O)N([C@@H](C)CO)C[C@@H](C)[C@@H](CN(C)C(=O)c1ccccc1)OCCCC[C@@H](C)O2,–,·,–,·,·
COc1ccc2c(c1)/C(=C/c1cc(OC)c(OC)c(OC)c1)C(=O)N2,–,–,63.4,–,56.9
Cc1ccc(O)c(-c2[nH]ncc2C(=O)c2ccc(Cl)cc2)c1,–,–,–,–,–
Cn1nnnc1Sc1ncnc2scc(-c3ccc[nH]3)c12,–,–,–,–,70
C[C@@H]1CN([C@@H](C)CO)C(=O)c2cc(C3=CCCC3)cnc2O[C@@H]1CN(C)S(C)(=O)=O,–,·,–,·,·
C=CCn1c(SCC(=O)c2[nH]c(C)c(C(C)=O)c2C)nnc1-c1ccncc1,·,–,·,–,–
CO[C@H]1CN(C)C(=O)c2ccc(NC(=O)C3CC3)cc2OC[C@@H](C)N(C(=O)C2CCOCC2)C[C@H]1C,–,·,–,·,·
NS(=O)(=O)c1ccc(Nc2nc(-c3cccc([N+](=O)[O-])c3)cs2)cc1,73,56,–,–,–
Cc1ccc(S(=O)(=O)N(C)C[C@H]2Oc3ccc(NC(=O)Nc4ccc(C(F)(F)F)cc4)cc3CC(=O)N([C@@H](C)CO)C[C@H]2C)cc1,–,·,–,·,·
O=C(OCCC12CC3CC(CC(C3)C1)C2)c1ccc(NCc2cc(O)ccc2O)cc1,–,–,68,–,98
COC(=O)c1ccc2nc(Nc3nc4c(F)cc(F)cc4s3)sc2c1,·,92,–,–,105
COCCn1c(=NC(=O)c2ccc(S(=O)(=O)N3CCOCC3)cc2)sc2cc(S(N)(=O)=O)ccc21,–,–,·,–,–
O=C(NN=C1CCCC1)c1[nH]c2ccc(Br)cc2c1-c1ccccc1,–,·,–,·,·
CO[C@H]1CN(C)C(=O)c2cc(NC(=O)CC(F)(F)F)ccc2OC[C@H](C)N(C(C)=O)C[C@H]1C,–,·,·,·,·
Cc1cccc(OCCNC(=O)c2ccc(Cl)c(S(=O)(=O)NCc3cccnc3)c2)c1,–,–,57.4,–,–
O=C(O)CCCCCCCCc1cn(Cc2ccc(C(=O)c3ccccc3)cc2)nn1,–,–,54,–,–
Cc1cccc(S(=O)(=O)N2C[C@@H]3[C@H](c4ccccc42)[C@H](CO)N3Cc2ccc3c(c2)OCO3)c1,–,·,–,·,·
CCN1C(=O)CS/C1=N\S(=O)(=O)c1ccc(Cl)cc1,–,–,–,–,–
SMILES,LGR2 inh,TROY NFkB inh,EWS-Fli block,EBV LMP1 NFkB,TWEAK-Fn14 inh
Cc1cc(/C=C2\SC(=S)N(Cc3ccco3)C2=O)c(C)n1-c1cccnc1,·,–,·,–,–
CCOC(=O)N1CCN(Cc2c(F)cccc2F)CC1,–,·,·,–,71
O=c1oc2ccc(C#CC3(O)CCCCC3)cc2cc1-n1cc(-c2ccccn2)nn1,–,–,–,–,58
CCn1c(=NC(=O)CCS(=O)(=O)c2ccccc2)sc2cccc(OC)c21,–,–,·,–,58
CCS(=O)(=O)NCC[C@H]1CC[C@@H](NS(=O)(=O)c2ccccc2C)[C@@H](CO)O1,–,·,–,·,·
CCOC(=O)CSc1nc2ccc(N)cc2s1,–,–,·,–,–
CC(C)NC(=O)N(C)C[C@H]1Oc2c(NS(=O)(=O)c3ccc(Cl)cc3)cccc2C(=O)N([C@H](C)CO)C[C@H]1C,–,·,–,·,·
CCN(CC)c1ccc(/C=N/NC(=O)c2ccco2)c(O)c1,–,–,–,69,–
COc1ccc(S(=O)(=O)N(C)C[C@H]2Oc3c(NC(=O)c4cc(C)nn4C)cccc3C(=O)N([C@H](C)CO)C[C@@H]2C)cc1,–,·,–,·,·
COc1ccc(OC)c2c1sc(=NC(=O)c1ccco1)n2C,–,–,–,53,–
CN(Cc1ccccc1)C(=O)c1ccc(NC(=O)Cc2ccc(NC(=O)C3CCN(C(=O)CCc4ccccc4)CC3)cc2)cc1,–,–,–,–,–
CCC(=O)N1CC(=O)N2[C@H](CO)[C@@H](c3ccc(C#Cc4cccc(OC)c4)cc3)[C@H]2C1,–,·,–,·,·
C[C@@H]1CCCCO[C@@H](CN(C)S(=O)(=O)c2ccc(F)cc2)[C@H](C)CN([C@H](C)CO)C(=O)c2cc(NC(=O)Nc3ccc(C(F)(F)F)cc3)ccc2O1,–,·,–,·,·
CC1(C)Nc2ccccc2C(=O)N1NC(=O)c1ccccc1,–,–,–,–,–
COc1ccc(-c2nnc(OC)c3ccccc23)cc1,–,–,–,–,–
COc1ccc(C(=O)Nc2ccc3oc(Cc4ccc(Cl)cc4)nc3c2)cc1OC,–,–,–,–,52
COc1ccc2c3c(n(C)c2c1)[C@@H](CO)N(Cc1ccccc1)CC31CN(C(=O)Nc2cccc(F)c2)C1,–,·,–,·,·
O=C1C=C(c2c(O)ccc3ccccc23)c2ccccc2C1=O,95,–,57,–,102
CCn1c(C)nc2cc(C(=O)NNC(=S)Nc3ccc(Cl)cc3)ccc21,–,–,–,–,–
O=C(NC(c1ccccc1)c1ccc2ccccc2n1)C1CCN(CCOc2ccc(Cl)cc2)CC1 (stereo not given),–,–,–,·,92
CCOC(=O)/C=C/C(=O)Nc1ccc(S(=O)(=O)Nc2c(C)cc(C)cc2C)cc1,–,50.3,–,–,–
N#CC1=C2N=C(N)c3c(sc4c3CCCCC4)N2C2=C(C(=O)CCC2)C1c1ccccc1 (stereo not given),·,54,·,–,–
COc1ccc(C(=O)N2N=C(c3ccc(NS(C)(=O)=O)cc3)CC2c2cccs2)cc1 (stereo not given),–,51,–,–,–
c1ccc(C2=NNC(=NC3CC3)SC2)cc1,·,–,·,48,63
CCCCCCCCC[n+]1cccc2c3ccccc3ccc21,·,–,·,48,–
O=C1/C(=C\c2ccccc2)CCC/C1=C/c1ccccc1,–,–,–,–,–
O=C(NCCCCc1ccccc1)c1cccc(NC(=O)C2CCC2)c1,–,–,–,–,101.2
O=C(C[C@@H]1CC[C@H]2[C@@H](COC[C@@H](O)CN2CC2CCCCC2)O1)NCc1ccc(F)cc1,–,·,69.7,·,·
CCN(CC)S(=O)(=O)c1cccc(-c2nnc(SCCCC(=O)c3ccccc3)o2)c1,·,–,·,–,–
O=[N+]([O-])c1ccc(O)c2ncccc12,101,–,–,–,–
